Test [1] in a line: NCI Yeast Anticancer Drug Screen. Data for the rad50 strain (AID 155).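 Also: 0% = growth of vehicle-only cultures of the same strain.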 To be noted: S. cerevisiae rad50 strain growth inhibition, active compounds read high. The method, boiled down: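 Readout: growth inhibition relative to vehicle-treated cultures. Compound exposure was carried out in a genetically defined yeast strain deficient in DNA damage repair.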
Test [2] can be described thus: NCI Yeast Anticancer Drug Screen. Data for the mec2-1 strain (AID 157). To be noted: S. cerevisiae mec2-1 strain, active compounds read high. The method, boiled down:
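Each compound was tested on mec2-1 yeast, a strain altered in DNA damage repair or cell cycle control. Growth inhibition is reported relative to vehicle.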

Test [3] in a line: NCI Yeast Anticancer Drug Screen. Data for the sgs1 mgt1 strain (AID 161).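 Also: 0% = growth of cultures given vehicle only.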 The following applies: S. cerevisiae sgs1 mgt1 strain, active compounds read high. In outline: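 Test agents were incubated with a DNA-repair-mutant yeast strain. Growth was then read and compared against vehicle-treated controls.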
Test [4] in a line: NCI Yeast Anticancer Drug Screen. Data for the cln2 rad14 strain (AID 165).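 Also: 0% = growth equal to vehicle treated cultures.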 The following applies: S. cerevisiae cln2 rad14 strain, active compounds read high. The method, boiled down:
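Test compounds were added to cln2 rad14 yeast cultures; inhibition of growth was then determined by comparison with vehicle treatment.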

The nature of test [5]: NCI Yeast Anticancer Drug Screen. Data for the bub3 strain (AID 167). To be noted: S. cerevisiae bub3 mutant strain, active compounds read high. The method, boiled down: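 Readout: yeast growth inhibition, expressed relative to vehicle-only wells. The test organism is a mutant strain from a panel with lesions in DNA repair or checkpoint genes.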
The nature of test [6]: NCI Yeast Anticancer Drug Screen. Data for the mlh1 rad18 strain (AID 175). The following applies: S. cerevisiae mlh1 rad18 strain growth inhibition, active compounds read high. The method, boiled down: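 Inhibition values reflect reduced growth of mutant yeast versus vehicle-treated controls following compound exposure; the mutations affect DNA damage repair.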
[7] abbreviates: at 5.0 µM (retest, dose inferred, filed as 0.5).
[8] abbreviates: at 50.0 µM (retest, dose inferred, filed as 5.0).

The panel holds about 79,000 compounds, 15% with a hit somewhere; the sample as a whole holds those more often. Values without a mark were called inactive. Activity calls are given as the source filed them. Rule as the data show it: active = growth inhibition above about 70%; inactive = the rest.

The values that follow come from PubChem BioAssay (NCI).

With `C[N+]1(C)CCN(CCCN2c3ccccc3Sc3ccccc32)CC1`, the growth inhibition in test [1] (setting [7]) is 0%; in test [1] (setting [8]) it was 54%; in test [1] (at 50.0 µM), 42.1%; in test [2] (setting [7]), 8%; in test [2] (setting [8]), 22%; in test [2] (at 50.0 µM) it was 14.3%. Further, the growth inhibition in test [3] (setting [7]) was -222%; in test [3] (setting [8]) it was 66%; in test [3] (at 50.0 µM), 66.9%; in test [4] (setting [7]) it was 4%; in test [4] (setting [8]), 15%; in test [4] (at 50.0 µM), 25.7%. The growth inhibition was 5% in test [5] (setting [7]); 26% in test [5] (setting [8]); 10.9% in test [5] (at 50.0 µM); -5% in test [6] (setting [7]); 76% (active) in test [6] (setting [8]); 56.9% in test [6] (at 50.0 µM).
For the molecule `O=C1OC(c2cccc(Cl)c2)=N/C1=C\C=C/c1ccccc1`, the growth inhibition in test [1] (setting [7]) was -3%; in test [1] (setting [8]) it was -10%; in test [1] (at 50.0 µM) it was 14.1%; in test [2] (setting [7]), -27%; in test [2] (setting [8]), -15%; in test [2] (at 50.0 µM), -7.9%. In addition, the growth inhibition in test [3] (setting [7]) was -8%; in test [3] (setting [8]), 1%; in test [3] (at 50.0 µM), 17.6%; in test [4] (setting [7]) it was 19%; in test [4] (setting [8]) it was 21%; in test [4] (at 50.0 µM), 11.8%. For the same molecule, the growth inhibition in test [5] (setting [7]) is -1%; in test [5] (setting [8]), -10%; in test [5] (at 50.0 µM), 11.9%; in test [6] (setting [7]), -16%; in test [6] (setting [8]), -39%; in test [6] (at 50.0 µM), 3.9%.
As for `N#C/C(=C1/C(=O)c2ccccc2-c2ccccc21)c1ccccc1`, the growth inhibition was 92% (active) in test [1] (setting [7]); 97% (active) in test [1] (setting [8]); 97.2% (active) in test [1] (at 50.0 µM); 100% (active) in test [2] (setting [7]); 99% (active) in test [2] (setting [8]); 98.2% (active) in test [2] (at 50.0 µM). For the same molecule, the growth inhibition in test [3] (setting [7]) was 99% (active); in test [3] (setting [8]), 99% (active); in test [3] (at 50.0 µM), 97.6% (active); in test [4] (setting [7]) it was 61%; in test [4] (setting [8]), 97% (active); in test [4] (at 50.0 µM) it was 98.2% (active). The growth inhibition in test [5] (setting [7]) is 99% (active); in test [5] (setting [8]), 98% (active); in test [5] (at 50.0 µM), 98% (active); in test [6] (setting [7]), 99% (active); in test [6] (setting [8]) it was 99% (active); in test [6] (at 50.0 µM) it was 98.7% (active).
`Cc1nc(C(N)=S)sc1C(=O)C/C(=N/N)C(=O)Nc1cccc(Cl)c1C`: the growth inhibition in test [1] (setting [7]) was 8%; in test [1] (setting [8]) it was 24%; in test [1] (at 50.0 µM), 26.1%; in test [2] (setting [7]), -5%; in test [2] (setting [8]), 14%; in test [2] (at 50.0 µM) it was 29.6%. In addition, the growth inhibition in test [3] (setting [7]) is -7%; in test [3] (setting [8]) it was 23%; in test [3] (at 50.0 µM), -4.95%; in test [4] (setting [7]), -28%; in test [4] (setting [8]), -15%; in test [4] (at 50.0 µM), -15.2%. Moreover, the growth inhibition is 5% in test [5] (setting [7]); 23% in test [5] (setting [8]); 6.25% in test [5] (at 50.0 µM); 11% in test [6] (setting [7]); 7% in test [6] (setting [8]); 37.1% in test [6] (at 50.0 µM).
With `O/N=C(/CN1CCN(c2ccccc2)CC1)c1ccccc1`, the growth inhibition in test [1] (setting [7]) was 1%; in test [1] (setting [8]), -1%; in test [1] (at 50.0 µM), 45.4%; in test [2] (setting [7]), 0%; in test [2] (setting [8]) it was -2%; in test [2] (at 50.0 µM), -14.4%. The growth inhibition was -4% in test [3] (setting [7]); -3% in test [3] (setting [8]); 10.7% in test [3] (at 50.0 µM); 2% in test [4] (setting [7]); 1% in test [4] (setting [8]); -68.2% in test [4] (at 50.0 µM). In addition, the growth inhibition was -2% in test [5] (setting [7]); -2% in test [5] (setting [8]); 13.4% in test [5] (at 50.0 µM); 1% in test [6] (setting [7]); -4% in test [6] (setting [8]); -3.8% in test [6] (at 50.0 µM).
Consider `CC(C)NC(=O)OCc1c2c(n(C)c1COC(=O)NC(C)C)-c1ccccc1CC2`, for which the growth inhibition in test [1] (setting [7]) is 77% (active); in test [1] (setting [8]), 97% (active); in test [1] (at 50.0 µM), 98.2% (active); in test [2] (setting [7]) it was 14%; in test [2] (setting [8]) it was 98% (active); in test [2] (at 50.0 µM) it was 98.6% (active). Further, the growth inhibition in test [3] (setting [7]) was 13%; in test [3] (setting [8]), 97% (active); in test [3] (at 50.0 µM) it was 98.4% (active); in test [4] (setting [7]), -5%; in test [4] (setting [8]), 97% (active); in test [4] (at 50.0 µM) it was 97.8% (active). Further, the growth inhibition in test [5] (setting [7]) is 4%; in test [5] (setting [8]) it was 98% (active); in test [5] (at 50.0 µM), 97.6% (active); in test [6] (setting [7]), 26%; in test [6] (setting [8]) it was 96% (active); in test [6] (at 50.0 µM), 98.2% (active).
With `C=C1C(=O)C23C(O)C1CC[C@H]2C12CCCC(C)(COC(C)=O)[C@H]1[C@H](O)[C@]3(O)OC2` (stereo not given in full), the growth inhibition was 28% in test [1] (setting [7]); 94% (active) in test [1] (setting [8]); 90.4% (active) in test [1] (at 50.0 µM); 26% in test [2] (setting [7]); 97% (active) in test [2] (setting [8]); 92.2% (active) in test [2] (at 50.0 µM). Moreover, the growth inhibition was 83% (active) in test [3] (setting [7]); 97% (active) in test [3] (setting [8]); 92.2% (active) in test [3] (at 50.0 µM); 77% (active) in test [4] (setting [7]); 96% (active) in test [4] (setting [8]); 89.2% (active) in test [4] (at 50.0 µM). Further, the growth inhibition in test [5] (setting [7]) is 22%; in test [5] (setting [8]) it was 96% (active); in test [5] (at 50.0 µM), 90% (active); in test [6] (setting [7]) it was 43%; in test [6] (setting [8]) it was 95% (active); in test [6] (at 50.0 µM) it was 89.2% (active).
`CC(C)CC(NC(=O)SCc1ccccc1)C(=O)O` (stereo not given): the growth inhibition in test [1] (setting [7]) is -2%; in test [1] (setting [8]), 35%; in test [1] (at 50.0 µM), 3.35%; in test [2] (setting [7]), -12%; in test [2] (setting [8]) it was -5%; in test [2] (at 50.0 µM), 1.6%. For the same molecule, the growth inhibition in test [3] (setting [7]) was -1%; in test [3] (setting [8]) it was -1%; in test [3] (at 50.0 µM) it was 3%; in test [4] (setting [7]), 5%; in test [4] (setting [8]), 8%; in test [4] (at 50.0 µM) it was 15.4%. For the same molecule, the growth inhibition is 2% in test [5] (setting [7]); 1% in test [5] (setting [8]); -5.95% in test [5] (at 50.0 µM); 3% in test [6] (setting [7]); 24% in test [6] (setting [8]); 14.8% in test [6] (at 50.0 µM).
As for `Nc1ccc2nc(Nc3ccc(F)cc3)cnc2c1`, the growth inhibition was -11% in test [1] (setting [7]); 63% in test [1] (setting [8]); 63.5% in test [1] (at 50.0 µM); -9% in test [2] (setting [7]); 27% in test [2] (setting [8]); 15.4% in test [2] (at 50.0 µM). The growth inhibition in test [3] (setting [7]) was -18%; in test [3] (setting [8]), 36%; in test [3] (at 50.0 µM), 56%; in test [4] (setting [7]), 17%; in test [4] (setting [8]) it was 49%; in test [4] (at 50.0 µM), 28.9%. For the same molecule, the growth inhibition in test [5] (setting [7]) was 7%; in test [5] (setting [8]) it was 73% (active); in test [5] (at 50.0 µM), 60%; in test [6] (setting [7]) it was 7%; in test [6] (setting [8]) it was 77% (active); in test [6] (at 50.0 µM), 65.2%.
For the molecule `CCOc1ccccc1C(=O)Oc1cccc(C)c1`, the growth inhibition in test [1] (setting [7]) is -7%; in test [1] (setting [8]), -1%; in test [1] (at 50.0 µM) it was 1.95%; in test [2] (setting [7]), -8%; in test [2] (setting [8]) it was -18%; in test [2] (at 50.0 µM) it was -9.75%. In addition, the growth inhibition in test [3] (setting [7]) was -2%; in test [3] (setting [8]) it was 12%; in test [3] (at 50.0 µM), 5.55%; in test [4] (setting [7]) it was -21%; in test [4] (setting [8]), 32%; in test [4] (at 50.0 µM), -5.2%. For the same molecule, the growth inhibition is 6% in test [5] (setting [7]); -6% in test [5] (setting [8]); 11.8% in test [5] (at 50.0 µM); -19% in test [6] (setting [7]); 17% in test [6] (setting [8]); 18.9% in test [6] (at 50.0 µM).
